Binding signal data for eight sequences are collected here from paper PMC4081100, “A DNA-binding-site landscape and regulatory network analysis for NAC transcription factors in Arabidopsis thaliana”.

Assay in all cases: universal protein binding microarray (PBM); transcription factors of Arabidopsis thaliana; high values mean tight binding
Conditions in all cases: protein: recombinant; tags: GST; chain copies: 2; dsDNA, one strand shown

The target in one assay is T1, GST-ANAC092(1-176) (Arabidopsis thaliana, UniProt Q9FKA0 1-176).
T1 sequence: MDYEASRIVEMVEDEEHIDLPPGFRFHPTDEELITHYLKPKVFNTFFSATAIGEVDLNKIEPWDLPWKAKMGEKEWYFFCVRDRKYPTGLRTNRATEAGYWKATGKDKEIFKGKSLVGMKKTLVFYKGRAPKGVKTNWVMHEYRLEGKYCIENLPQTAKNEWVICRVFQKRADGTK
An outline of the steps: (§1)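 Cells were induced to make GST-tagged NAC-domain, full-length or DNA-binding-domain proteins, and zinc acetate was added for zinc-finger proteins. These proteins were purified on glutathione–Sepharose 4B, quantified by A280 or anti-GST western blot, and applied in duplicate at 200 to 500 nM final to custom all-10-mer Agilent 4 × 180K arrays that primer extension had made double-stranded. Binding is given as the normalised enrichment score (E-score) for scored gapped and ungapped 8-mers.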

The next assay deals with T2, GST-ANAC019 NAC domain (Arabidopsis thaliana, UniProt Q9C932 14-162).
T2 sequence: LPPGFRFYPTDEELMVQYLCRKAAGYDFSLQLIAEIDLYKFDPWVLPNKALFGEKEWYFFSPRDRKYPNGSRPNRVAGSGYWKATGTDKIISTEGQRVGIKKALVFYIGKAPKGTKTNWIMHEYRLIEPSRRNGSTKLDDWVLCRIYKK
The gist of the method:
as §1

The target of the next assay is T3, GST-ANAC055(1-171) (Arabidopsis thaliana, UniProt Q9LDY8 1-171).
T3 sequence: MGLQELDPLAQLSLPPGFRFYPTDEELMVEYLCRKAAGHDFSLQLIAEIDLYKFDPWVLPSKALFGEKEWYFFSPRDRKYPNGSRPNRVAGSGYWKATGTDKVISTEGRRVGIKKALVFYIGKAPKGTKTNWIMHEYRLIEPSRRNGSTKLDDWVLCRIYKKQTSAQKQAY
The gist of the method: as §1

The target of another assay is T4, GST-ATAF1 NAC domain (Arabidopsis thaliana, UniProt Q39013 7-158).
T4 sequence: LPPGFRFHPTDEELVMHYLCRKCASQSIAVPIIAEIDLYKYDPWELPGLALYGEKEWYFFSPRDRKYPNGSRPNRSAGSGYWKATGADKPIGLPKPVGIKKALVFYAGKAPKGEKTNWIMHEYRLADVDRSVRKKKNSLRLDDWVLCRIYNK
An outline of the steps:
as §1

Assay [1] has as its target T5, GST-ANAC092(1-285) full length (Arabidopsis thaliana, UniProt Q9FKA0 1-285).
T5 sequence: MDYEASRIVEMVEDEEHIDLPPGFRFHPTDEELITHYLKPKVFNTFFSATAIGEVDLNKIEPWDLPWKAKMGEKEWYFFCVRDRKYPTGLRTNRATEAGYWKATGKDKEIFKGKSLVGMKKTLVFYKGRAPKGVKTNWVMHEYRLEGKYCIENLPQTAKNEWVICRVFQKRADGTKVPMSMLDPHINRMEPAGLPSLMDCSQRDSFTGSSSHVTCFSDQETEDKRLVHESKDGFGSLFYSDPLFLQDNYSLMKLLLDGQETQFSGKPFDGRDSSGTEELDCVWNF
An outline of the steps:
as §1

In the next assay the target is T6, GST-NAP(1-166) (Arabidopsis thaliana, UniProt O49255 1-166).
T6 sequence: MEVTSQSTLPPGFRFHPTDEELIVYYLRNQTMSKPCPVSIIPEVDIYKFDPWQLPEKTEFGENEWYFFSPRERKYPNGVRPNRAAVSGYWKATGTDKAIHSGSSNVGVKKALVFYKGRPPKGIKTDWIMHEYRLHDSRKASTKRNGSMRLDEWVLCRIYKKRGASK
An outline of the steps:
as §1

The target of another assay is T7, GST-NST2(1-184) (Arabidopsis thaliana, UniProt Q9M274 1-184).
T7 sequence: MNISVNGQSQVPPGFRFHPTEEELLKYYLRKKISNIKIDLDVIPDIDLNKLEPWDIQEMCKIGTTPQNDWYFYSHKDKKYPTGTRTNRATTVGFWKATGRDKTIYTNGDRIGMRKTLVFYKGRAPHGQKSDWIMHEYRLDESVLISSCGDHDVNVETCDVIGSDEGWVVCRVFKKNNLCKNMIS
An outline of the steps: as §1

A further assay has as its target T8, GST-SND1(1-203) (Arabidopsis thaliana, UniProt Q9LPI7 1-203).
T8 sequence: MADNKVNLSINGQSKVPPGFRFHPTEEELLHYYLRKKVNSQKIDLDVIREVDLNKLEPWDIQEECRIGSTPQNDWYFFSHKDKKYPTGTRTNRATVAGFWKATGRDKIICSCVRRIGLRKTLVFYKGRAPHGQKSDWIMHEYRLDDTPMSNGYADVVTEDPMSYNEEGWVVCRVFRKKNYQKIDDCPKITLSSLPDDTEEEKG
An outline of the steps: as §1

In the next assay the target is T9, GST-VND3 NAC domain (Arabidopsis thaliana, UniProt Q9FH59 12-162).
T9 sequence: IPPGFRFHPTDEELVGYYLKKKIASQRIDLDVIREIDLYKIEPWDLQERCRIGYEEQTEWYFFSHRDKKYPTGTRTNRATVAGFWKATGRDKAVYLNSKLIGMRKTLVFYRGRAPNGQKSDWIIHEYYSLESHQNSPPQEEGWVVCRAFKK
An outline of the steps:
as §1

The next assay addresses T10, GST-VND7 NAC domain (Arabidopsis thaliana, UniProt Q9C8W9 9-158).
T10 sequence: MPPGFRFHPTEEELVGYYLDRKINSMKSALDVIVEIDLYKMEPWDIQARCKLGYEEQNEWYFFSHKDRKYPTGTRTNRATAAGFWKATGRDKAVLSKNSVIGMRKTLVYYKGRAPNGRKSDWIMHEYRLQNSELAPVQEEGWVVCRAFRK
An outline of the steps:
as §1

Turning to ACGTGTAC, the binding signal with GST-ANAC092(1-176) was 0.328 E-score; with GST-ANAC019 NAC domain, 0.309 E-score; with GST-ANAC055(1-171), 0.286 E-score; with GST-ATAF1 NAC domain it was 0.279 E-score; in [1] it was 0.413 E-score; in the assay with GST-NAP(1-166) it was 0.278 E-score. The binding signal in the assay with GST-NST2(1-184) came out at 0.201 E-score; with GST-SND1(1-203), 0.204 E-score; with GST-VND3 NAC domain it was 0.267 E-score; with GST-VND7 NAC domain, 0.206 E-score.
On to GCACGGCA, for which the binding signal is 0.449 E-score with GST-ANAC092(1-176); 0.472 E-score in the assay with GST-ANAC019 NAC domain; 0.448 E-score in the assay with GST-ANAC055(1-171); 0.361 E-score with GST-ATAF1 NAC domain; 0.461 E-score in [1]; 0.41 E-score with GST-NAP(1-166). For the same sequence, the binding signal came out at 0.164 E-score with GST-NST2(1-184), 0.107 E-score in the assay with GST-SND1(1-203), 0.408 E-score with GST-VND3 NAC domain and 0.461 E-score in the assay with GST-VND7 NAC domain.
In the case of ATGGCGTG, the binding signal is 0.443 E-score in the assay with GST-ANAC092(1-176); 0.196 E-score with GST-ANAC019 NAC domain; 0.138 E-score in the assay with GST-ANAC055(1-171); 0.17 E-score in the assay with GST-ATAF1 NAC domain; 0.456 E-score in assay [1]; 0.161 E-score in the assay with GST-NAP(1-166). Also, the binding signal is 0.227 E-score in the assay with GST-NST2(1-184), 0.249 E-score in the assay with GST-SND1(1-203), 0.151 E-score with GST-VND3 NAC domain and 0.155 E-score with GST-VND7 NAC domain.
Turning to ACACGTAT, the binding signal came to 0.289 E-score with GST-ANAC092(1-176); 0.406 E-score with GST-ANAC019 NAC domain; 0.342 E-score with GST-ANAC055(1-171); 0.312 E-score in the assay with GST-ATAF1 NAC domain; 0.369 E-score in [1]; 0.387 E-score with GST-NAP(1-166). Moreover, the binding signal in the assay with GST-NST2(1-184) is 0.19 E-score; with GST-SND1(1-203), 0.139 E-score; in the assay with GST-VND3 NAC domain, 0.38 E-score; with GST-VND7 NAC domain, 0.381 E-score.
As to ACGTACGC, the binding signal came out at 0.212 E-score with GST-ANAC092(1-176); 0.202 E-score with GST-ANAC019 NAC domain; 0.16 E-score in the assay with GST-ANAC055(1-171); 0.26 E-score with GST-ATAF1 NAC domain; 0.402 E-score in [1]; 0.274 E-score in the assay with GST-NAP(1-166). Moreover, the binding signal in the assay with GST-NST2(1-184) worked out at 0.193 E-score; with GST-SND1(1-203) it was 0.253 E-score; with GST-VND3 NAC domain, 0.252 E-score; in the assay with GST-VND7 NAC domain, 0.209 E-score.
For the sequence ACGCATCC, the binding signal with GST-ANAC092(1-176) was found to be 0.388 E-score; with GST-ANAC019 NAC domain it was 0.216 E-score; with GST-ANAC055(1-171) it was 0.194 E-score; with GST-ATAF1 NAC domain, 0.195 E-score; in assay [1] it was 0.431 E-score; with GST-NAP(1-166), 0.256 E-score. In addition, the binding signal with GST-NST2(1-184) is 0.173 E-score; with GST-SND1(1-203), 0.397 E-score; in the assay with GST-VND3 NAC domain it was 0.16 E-score; in the assay with GST-VND7 NAC domain it was 0.231 E-score.
As to CTAACGTA, the binding signal with GST-ANAC092(1-176) turned out to be 0.323 E-score; in the assay with GST-ANAC019 NAC domain it was 0.0668 E-score; with GST-ANAC055(1-171), 0.216 E-score; with GST-ATAF1 NAC domain it was 0.29 E-score; in assay [1], 0.391 E-score; with GST-NAP(1-166), 0.173 E-score. Further, the binding signal with GST-NST2(1-184) came to 0.277 E-score; with GST-SND1(1-203), 0.426 E-score; with GST-VND3 NAC domain it was 0.25 E-score; in the assay with GST-VND7 NAC domain, 0.165 E-score.
With ACGTTAGC, the binding signal was 0.377 E-score with GST-ANAC092(1-176); 0.144 E-score in the assay with GST-ANAC019 NAC domain; 0.0938 E-score with GST-ANAC055(1-171); 0.213 E-score with GST-ATAF1 NAC domain; 0.406 E-score in [1]; 0.0584 E-score in the assay with GST-NAP(1-166). The binding signal in the assay with GST-NST2(1-184) came to 0.166 E-score; with GST-SND1(1-203), 0.343 E-score; with GST-VND3 NAC domain, 0.183 E-score; with GST-VND7 NAC domain, 0.128 E-score.
